Bead autofluor – compound fluorescence in toxin protease inhibitor counterscreen; compound autofluorescence counterscreen, microsphere flow cytometry; stronger effect = higher value; fluorescence intensity (test concentration not listed); actives 3.1% (n = 360,000); AID 624483; in the data active means fluorescence intensity above about 16000; inconclusive means no clear call, values can overlap the other calls
BoNT F protease – BoNT/F light chain protease inhibitors, primary screen, biochemical, flow cytometry, MLPCN library; Botulinum neurotoxin type F light chain protease (Clostridium botulinum); Multiplex microsphere protease cleavage assay; inhibition, % at 10 µM; actives 0.22% (n = 360,000); AID 588497, 2011; in the data active means inhibition above about 35%, passing the limit was not always enough; inconclusive means no clear call, values can overlap the other calls; further: plate controls were buffer without enzyme for full effect and enzyme alone for no effect
Anthrax LF inh2 – Bacillus anthracis LF protease inhibitors, primary screen, biochemical, multiplex microsphere, MLPCN library | actives 0.12% (n = 360,000) | Lethal factor (Bacillus anthracis), P15917 | AID 588501, 2011 | multiplex microsphere protease cleavage assay | inhibition, % at 10 µM; further: plate controls were buffer without enzyme for full effect and enzyme alone for no effect
BoNT A protease – BoNT/A light chain protease inhibitors, primary screen, biochemical, flow cytometry, MLPCN library | Botulinum neurotoxin type A light chain protease (Clostridium botulinum A str. ATCC 3502) | multiplex microsphere protease substrate cleavage | inhibition, % at 10 µM | actives 0.17% (n = 360,000) | AID 588499, 2011; further: plate controls were buffer without enzyme for full effect and enzyme alone for no effect
BJeLR viability – MLPCN primary cell-based screen for lethality selective to Ras in HRASV12 cells. BJeLR (HRASV12) viability, CellTiter-Glo ATP luminescence, 48 h. inhibition, % (test concentration not listed). actives 0.17% (n = 300,000). AID 1554, 2009; in the data active means inhibition above about 50%; inconclusive means no clear call, values can overlap the other calls
The depositor's hits bear a star; ? = inconclusive; . = no result given; ! = a repeat was not active. Shown are actives, neighbours in structure and some others; about 3.5% of the full set was active somewhere. Unless noted, no stated cut-off is given here; in the data, active means inhibition above about 30%; inconclusive means no clear call, values can overlap the other calls; inactive means below that.

SMILES | Bead autofluor | BoNT F protease | Anthrax LF inh2 | BoNT A protease | BJeLR viability
CNC(=O)NC1CCCc2ccccc21 (stereo not drawn) | 23281* | 1 | -2 | 1 | 3
Cc1ccccc1-c1noc(N)c1C#N | 23456* | -5 | 0 | -1 | 4
Cc1ccc(C(c2nnnn2C2CCCCC2)N(C)C2CCCCC2)cc1 (stereo not drawn) | 7015 | -3 | -1 | 0 | 2
Cc1c(C(=O)N2CCN(c3ccccc3F)CC2)sc2nc(-c3ccccc3)cn12 | 21586* | 0 | -8 | ? | -3
COCc1cc(C)nc2sc(C(=O)NN)c(-n3cccc3)c12 | 3924 | 1 | -6 | -1 | 12
Cc1[nH]n(-c2ccccc2)c(=O)c1/C=N/Nc1nncc(-c2ccccc2)n1 | 11091 | -14 | -2 | -5 | 57*
O=C(CNC(=O)c1ccccc1F)NC1CC1 | 19571* | 2 | 2 | ? | 10
COc1ccccc1OCc1nnc(SCCN2CCOCC2)o1 | 22558* | -4 | -2 | ? | 1
COc1cc(CNCCSc2nnnn2C)cc(OC)c1OC | 8512 | -4 | -3 | -1 | 10
N#C/C(=C/c1ccc(F)cc1)c1nc(CCN2C(=O)c3ccccc3C2=O)cs1 | 16963* | -7 | -3 | -2 | -11
NC(=O)CC(NC(=O)Cc1cccc2ccccc12)c1ccc(NCc2ccc(F)c(F)c2)c([N+](=O)[O-])c1 (stereo not drawn) | 3887 | 0 | 0 | 0 | -1
O=C(COC(=O)c1ccc2ccccc2n1)c1ccc(F)cc1 | 4170 | 1 | 0 | 1 | -7
C=C1C2=C(C(=O)N1OC)[C@@H](O)[C@@](C)(O)[C@@H](CCCCC)O2 | 5416 | -3 | 3 | 1 | .
COc1ccc(Nc2ccccc2)c(C)c1 | 22653* | -2 | -2 | 2 | -6
CCNC(=O)Nc1cc(OC)c(OC)cc1C(=O)O | 3495 | 2 | -4 | -1 | 16
Cc1nnc(Sc2c(N)n(C)c(=O)n(C)c2=O)s1 | 20250* | -3 | -7 | 0 | -12
CC(C)(O)P(C)(=O)c1ccccc1 (stereo not drawn) | 3274 | -10 | -9 | 0 | 7
O=C(CSc1nnc(-c2ccccc2)n1-c1ccccc1)c1cccs1 | 21163* | -6 | -1 | ? | 3
O=C(C1CC(c2ccc(F)cc2)=NO1)N1CCCCC1 (stereo not drawn) | 22237* | 1 | -1 | 0 | -1
CC(N=Cc1cc([N+](=O)[O-])ccc1O)c1ccccc1 (stereo not drawn) | 2497 | 1 | 0 | 0 | -11
Cc1oc2nc(SCCCC(=O)NCCCO)nc(N)c2c1C | 4760 | -30 | -2 | -1 | 5
COc1ccc2c(c1)c1ncn(CCN3CCCC3)c(=O)c1n2C | 21856* | -2 | -1 | -2 | 5
COC(=O)c1cccc(NC(=O)Cn2cnc3c2c(=O)n(C)c(=O)n3C)c1 | 11314 | 11 | -2 | 0 | -5
O=S1(=O)CC2(N3CCOCC3)CCCCCCC21 (stereo not drawn) | 23822* | -1 | 0 | -2 | 9
CCOC(=O)CC(=O)CSc1nc2c(sc(=S)n2-c2ccccc2)c(=O)[nH]1 | 21967* | 3 | 0 | ? | 0
CCOC(=O)c1ccc(-c2ccc(/C=N/NC(=O)c3cncc(Br)c3)o2)cc1 | 3685 | ? | 17 | 1 | 1
COc1ccc(CCNC(=O)c2ccc(=O)[nH]n2)cc1OC | 5644 | 3 | 5 | 0 | -3
Cn1c(CN2CCCCC2)nc2cc(NC(=O)c3ccccc3Cl)ccc21 | 20760* | -4 | -2 | -2 | 8
O=C(CCc1nc(-c2ccccc2)no1)NCCc1ccccc1 | 22301* | 2 | -10 | 3 | -13
Cn1nnnc1SCCNCc1ccccc1F | 22828* | -6 | -1 | -2 | -3

Screening results deposited in PubChem by several laboratories.
